We go through 40 compounds from PubChem BioAssay AID1508648 (National Center for Advancing Translational Sciences (NCATS), 2021).

SMILES strings stand for the structures. Inconclusive results are not listed. Where a call stands in place of a potency, no number is given. Activity calls are given as the source filed them. Calls come from the whole dose curve; as a rule, active = well fitted cell-killing curve with a large enough effect; inconclusive = small, poorly fitted or top-dose-only effect, or effect the other way; inactive = flat fitted curve, though single readings scatter.

The test is described as follows: Cell viability assay in S16 Pmp22-HiBiT cells - Confirmatory screen. The conditions noted are these: S16 Schwann Pmp22-HiBiT viability, CellTiter-Glo, 24 h; series mostly up to 27.9 µM. From the text:
Assay Provider: Jim Inglese Ph.D. National Center for Advancing Translational Science, National Institutes of Health, Rockville, MD CMT is a heterogeneous group of neurological disorders that affect approximately 1 in 2,500 people. In particular, the most common form of CMT, CMT1A is genetically linked to the duplication of the PMP22 gene which leads to Schwann cell overexpression, thus manifesting itself as a typical case of dose-sensitive diseases. To identify small molecule compounds that can mediate the expression of PMP22 we developed a phenotypic assay screening strategy by utilizing genome editing techniques to construct Schwann cell lines containing novel reporter technology to monitor the transcriptional or translational regulation of PMP22. For high sensitivity we use a bioluminescent reporter system embedded in the 3' UTR of the PMP22 gene (S16(c9) Pmp22-F2sN) to identify compounds that inhibit gene expression. […] We can further discriminate the effect of all transcriptionally active molecules on PMP22 translation or stability with an assay that incorporates a short NLuc peptide (HiBiT) at the C-terminus of expressed PMP22 (S16(f8) PMP22-HiBiT) allowing alpha complementation and luminescence detection of membrane-associated PMP22 protein. These assays were screened against the NCATS Sytravon Library Collection. Miniaturization of these assays to 1536-well plate format for quantitative high throughput screening (qHTS) yielded rich data sets immediately from the qHTS assay (S16(c9) Pmp22-F2sN), when compared with data from a cell viability assay (Cell TiterGlo) to identify compounds that decreased the output signals through cellular toxicity to streamline the selection process of actives for subsequent characterization using the HiBiT assay (S16(f8) PMP22-HiBiT).
Cell viability assay in S16 Pmp22-HiBiT cells PROTOCOL TABLE (format as described by Inglese J, Shamu CE and Guy RK. 2007) SEQUENCE No. (e.g., 1, 2, 3, etc.); PARAMETER (e.g., Cells, Incubation, Reagent, etc.); VALUE and DESCRIPTION. 1. Cells. Add 500-1,000 cells in 4 uL in growth media (DMEM High Glucose, No Phenol Red media + 10% heat-inactivated FBS + 1% Pen/Strep supplemented media) per well into Greiner 1536-well white/solid bottom high base, TC-treated plates. 2. Compounds. Library compounds and controls added at 23nL per well, transferred by Pin Tool. 3. Incubation. Incubate plates at 37C, 5% CO2, 95% RH for 24 h. 4. Reagent. Add 3uL CellTiter-Glo per well of Greiner 1536-well plates. 5. Incubation. Incubate plates at room temperature for 15 min., protect from light. 6. Detector. Luminescence measured using CCD-based camera (Viewlux). NOTES (numbers refer to Sequence numbers above; values are from representative experiments) 6. Luminescence Read: Clear filter; Exposure = 1 sec, Gain = High, Speed = Slow, Binning = 2X REFERENCES: 1. Inglese J, Shamu CE and Guy RK, Reporting data from high throughput screening of small molecule libraries, Nature Chemical Biology, 2007, 3(8): 438-441. doi.org/10.1038/nchembio0807-438 2. Yasgar A, Shinn P, Jadhav A, Auld DS, Michael S, Zheng W, Austin CP, Inglese J and Simeonov A, Compound Management for Quantitative High-Throughput Screening. J. Assoc. Lab. Auto., 2008, 13: 79-89. doi: 10.1016/j.jala.2007.12.004
A general note: With HiBiT, luminescence reflects the tagged protein that the partner subunit can reach.
As for `COc1ccccc1Nc1c2c(nc3ccc(NC(=O)/C=C/c4cccc(OC)c4OC)cc13)CCCC2`, the Potency is 5.13 µM (active).
With `Cc1ccccc1S(=O)(=O)Cc1ccc(C(=O)N2CCN(c3cccc(Cl)c3)CC2)o1`, the Potency result is “inactive”.
Regarding `CCc1ccc(C(=O)c2cn(CC(=O)Nc3ccc4c(c3)OCO4)c3ccc(CC)cc3c2=O)cc1`, the Potency was 14.5 µM (active).
As to `CCN(CC)CCNC(=O)c1cc(-c2ccc(Br)s2)nc2ccccc12`, the Potency is 10.2 µM (active).
With `COC(=O)c1ccccc1NC(=O)c1nc(S(=O)(=O)Cc2cccc(C)c2)ncc1Cl`, the Potency result is “inactive”.
For `Cc1ccc(OCC(=O)Nc2ccc3nc(SCC(=O)N4CCc5ccccc54)sc3c2)cc1` the value was “inactive”.
`COc1ccccc1Nc1nn2c(=O)c3ccc(C(=O)Nc4ccc(F)cc4)cc3nc2s1`: the Potency was 7.24 µM (active).
Consider `O=C(Cn1c(-c2cccs2)cc2cc(F)ccc21)NCCCN1CCN(c2ccc(F)cc2)CC1`, for which the Potency result is “inactive”.
For `COc1ccc(NC(=O)Cn2c(=O)n(CCC(=O)NCc3ccccc3OC)c(=O)c3ccccc32)cc1Cl` the value was 16.2 µM (active); for `CCCCCS(=O)(=O)c1oc(-c2cccs2)nc1S(=O)(=O)c1ccc(C)cc1`, 18.2 µM (active); for `CCS(=O)(=O)c1ncc(Cl)c(C(=O)Nc2c(C(=O)c3ccc(C)cc3)oc3ccccc23)n1`, “inactive”.
For `Cc1cccc(-n2c(=O)c3c(c4cc(C)ccc4n3C)n(CC(=O)NCCC3=CCCCC3)c2=O)c1` the value was “inactive”; for `COc1ccccc1NC(=O)Cn1c(=O)n(-c2cccc(Cl)c2)c(=O)c2sc3ccccc3c21`, 12.9 µM (active); for `COc1ccc(Br)c2c1-c1nc(NC(=O)c3cccc(C)c3)sc1C2`, “inactive”.
Then `O=S(=O)(NCC(c1ccco1)S(=O)(=O)c1cccs1)c1ccc(Cl)cc1` (stereo not given), with “inactive”; and `CCC(=O)C1=C(c2cccc([N+](=O)[O-])c2)N(C(=O)CC)n2c(nnc2-c2ccccc2)S1`, with “inactive”; and `Cc1cc(NC(=O)C2CCCN(S(=O)(=O)c3cccc4nonc34)C2)ccc1Br` (stereo not given), with “inactive”.
As to `CCC(Sc1nc2ccccc2c2nc(-c3ccccc3)nn12)C(=O)Nc1cccc(OC)c1` (stereo not given), the Potency result was “inactive”.
Turning to `CCOCCCNC(=O)c1ccc(-n2c(-c3ccccc3)cc3c2CCC(C)C3)cc1` (stereo not given), the Potency entry is “inactive”.
Then `O=C(Cn1c(-c2cccs2)cc2ccccc21)NCCCN1CCN(c2ccc(F)cc2)CC1`, with “inactive”; and `COc1ccc(NC(=O)CCS(=O)(=O)c2nc(-c3cccs3)cc(C(F)(F)F)n2)cc1`, with “inactive”.
`CCC(=O)C1=C(c2cccc([N+](=O)[O-])c2)N(C(=O)CC)n2c(nnc2C2CCCCC2)S1`: the Potency result was “inactive”.
For `CCOc1ccc(C(=O)c2cnc3ccc(Cl)cc3c2S(=O)(=O)c2ccc(C)cc2)cc1`, the Potency result is “inactive”.
`Cc1ccc(NC(=O)N2CCc3cc(S(=O)(=O)N4CCC(C)CC4)ccc32)cc1F`: the Potency result was “inactive”.
In the case of `COc1ccc(-c2cc(C(F)(F)F)nc(S(C)(=O)=O)n2)cc1`, the Potency is 18.2 µM (active).
Consider `COC(=O)c1c(-c2ccc(Cl)cc2)noc1N1CCN(c2cccc(C(F)(F)F)c2)CC1`, for which the Potency was 10.2 µM (active).
Consider `Cc1cc(C)c(NC(=O)Cn2c(=O)n(Cc3ccco3)c(=O)c3ccc(C(=O)NC4CCCC4)cc32)c(C)c1`, for which the Potency entry is “inactive”.
In the case of `COc1ccc(Cl)cc1NC(=O)CCCS(=O)(=O)c1nc(-c2ccc(OC)c(OC)c2)cc(C(F)(F)F)n1`, the Potency was 6.45 µM (active).
For `CCOc1cc(CNc2ccc(O)cc2)cc(Br)c1OCc1ccccc1` the value was “inactive”.
Then `O=C(CCS(=O)(=O)c1nc(-c2cccs2)cc(C(F)(F)F)n1)Nc1ccc(OC(F)(F)F)cc1`, with “inactive”; and `Cc1cccc(CS(=O)(=O)c2ncc(Cl)c(C(=O)Nc3nc4ccc(F)cc4s3)n2)c1`, with 14.5 µM (active).
Turning to `Cc1c(Cl)cccc1NC(=O)c1oc2ccc(S(=O)(=O)N3CCC4(CC3)OCCO4)cc2c1C`, the Potency entry is “inactive”.
As to `CCOC(=O)c1c(NC(=O)c2nc(S(C)(=O)=O)ncc2Cl)sc(C(C)=O)c1C`, the Potency is 4.57 µM (active).
For `Cc1ccc(S(=O)(=O)c2nnn3c2nc(NC2CCCCCC2)c2sccc23)cc1C` the value was “inactive”; for `CCCn1c(=N)c(C(=O)NC(C)c2ccccc2)cc2c(=O)n3ccccc3nc21` (stereo not given), “inactive”; for `CCN(CC)c1ccc(NC(=O)C2COc3ccc(OC)cc3C2)c(C)c1` (stereo not given), “inactive”.
For the compound `CCC(C)NC(=O)C1CCN(C(=O)c2cc3sccc3n2Cc2ccc(Cl)cc2)CC1` (stereo not given), the Potency was 11.5 µM (active).
For `Cc1ccc(CN2C(=O)C(O)(c3c(C)[nH]c4ccccc34)c3ccccc32)cc1` (stereo not given), the Potency entry is “inactive”.
For `COc1ccccc1CNC(=O)CSc1nnc(C)c2c(C)n(-c3ccccc3)nc12` the value was “inactive”.
With `COc1ccc(Br)cc1CC1C(=O)Nc2ccccc21` (stereo not given), the Potency entry was “inactive”.
